{"source": "the supplement of paper PMC10849652", "note": "About 7,900 targets were measured; listed, in parts, are those with a hit and a random draw of the rest. About 0.6% of all pairs of compound and target were hits. Values without a mark were called inactive."}
{"compound": "CN1CCc2c(c3ccccc3n2Cc2ccc(C(=O)NO)cc2)C1 [Tubastatin A]", "assay": "log2 fold change, soluble protein after heating vs DMSO (PISA); higher = thermal stabilisation; K562 cells, 10 uM, 30 min; active = over 0.2 and 3.5 SD of the protein, either way, in both replicates (recomputed)", "summary_of_the_method": "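Aliquots of K562 cells (2×10^6 cells/mL) treated with 10 μM compound for 30 min were heated for 3 min over 48°C-58°C. After pooling and extraction in PBS with 0.5% NP-40 at 4°C, soluble protein from a 21,000xg, 90 min spin was quantified by TMTpro 16plex LC-MS/MS with channel sums equalised. Thermal stability is expressed against control samples, from duplicates, as a log2 fold change.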"}
{"target": "TERF2IP (UniProt Q9NYB0)", "sequence (Q9NYB0 whole entry, looked up)": "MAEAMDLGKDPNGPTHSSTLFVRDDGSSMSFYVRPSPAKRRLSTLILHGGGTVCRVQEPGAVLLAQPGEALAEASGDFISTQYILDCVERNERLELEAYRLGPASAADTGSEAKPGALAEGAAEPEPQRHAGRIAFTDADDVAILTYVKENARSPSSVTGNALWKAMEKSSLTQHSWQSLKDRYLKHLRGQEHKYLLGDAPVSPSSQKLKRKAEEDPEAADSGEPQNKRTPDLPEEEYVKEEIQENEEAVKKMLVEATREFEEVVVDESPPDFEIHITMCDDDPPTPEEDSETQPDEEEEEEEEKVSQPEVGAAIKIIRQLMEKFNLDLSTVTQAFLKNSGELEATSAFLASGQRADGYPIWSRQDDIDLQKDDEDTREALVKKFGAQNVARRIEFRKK", "log2 fold change": 0.128}
{"target": "TGFBR1 isoform 2 (UniProt P36897)", "sequence (P36897 whole entry, looked up)": "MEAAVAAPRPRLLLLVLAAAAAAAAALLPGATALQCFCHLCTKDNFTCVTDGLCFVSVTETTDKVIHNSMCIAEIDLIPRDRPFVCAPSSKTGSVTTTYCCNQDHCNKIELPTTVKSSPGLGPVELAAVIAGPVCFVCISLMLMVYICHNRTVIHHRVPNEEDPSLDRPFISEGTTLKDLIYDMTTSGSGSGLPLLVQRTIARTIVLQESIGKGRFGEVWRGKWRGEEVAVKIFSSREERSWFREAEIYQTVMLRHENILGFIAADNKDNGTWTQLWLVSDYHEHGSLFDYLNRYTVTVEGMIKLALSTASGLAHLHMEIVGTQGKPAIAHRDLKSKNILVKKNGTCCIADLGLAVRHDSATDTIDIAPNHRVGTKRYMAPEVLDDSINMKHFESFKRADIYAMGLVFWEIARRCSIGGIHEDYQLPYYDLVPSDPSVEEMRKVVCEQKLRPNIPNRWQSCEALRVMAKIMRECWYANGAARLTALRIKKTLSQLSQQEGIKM", "log2 fold change": 0.023}
{"target": "SLC25A39 (UniProt Q9BZJ4)", "log2 fold change": -0.18}
{"target": "SLC27A2 (UniProt O14975)", "log2 fold change": -0.015}
{"target": "STAT5B (UniProt P51692)", "log2 fold change": 0.045}
{"target": "TBC1D15 isoform 3 (UniProt Q8TC07)", "log2 fold change": -0.011}
{"target": "TELO2 (UniProt Q9Y4R8)", "log2 fold change": -0.004}
{"target": "SQSTM1 (UniProt Q13501)", "log2 fold change": -0.022}
{"target": "TBC1D5 isoform 2 (UniProt Q92609)", "sequence (Q92609 whole entry, looked up)": "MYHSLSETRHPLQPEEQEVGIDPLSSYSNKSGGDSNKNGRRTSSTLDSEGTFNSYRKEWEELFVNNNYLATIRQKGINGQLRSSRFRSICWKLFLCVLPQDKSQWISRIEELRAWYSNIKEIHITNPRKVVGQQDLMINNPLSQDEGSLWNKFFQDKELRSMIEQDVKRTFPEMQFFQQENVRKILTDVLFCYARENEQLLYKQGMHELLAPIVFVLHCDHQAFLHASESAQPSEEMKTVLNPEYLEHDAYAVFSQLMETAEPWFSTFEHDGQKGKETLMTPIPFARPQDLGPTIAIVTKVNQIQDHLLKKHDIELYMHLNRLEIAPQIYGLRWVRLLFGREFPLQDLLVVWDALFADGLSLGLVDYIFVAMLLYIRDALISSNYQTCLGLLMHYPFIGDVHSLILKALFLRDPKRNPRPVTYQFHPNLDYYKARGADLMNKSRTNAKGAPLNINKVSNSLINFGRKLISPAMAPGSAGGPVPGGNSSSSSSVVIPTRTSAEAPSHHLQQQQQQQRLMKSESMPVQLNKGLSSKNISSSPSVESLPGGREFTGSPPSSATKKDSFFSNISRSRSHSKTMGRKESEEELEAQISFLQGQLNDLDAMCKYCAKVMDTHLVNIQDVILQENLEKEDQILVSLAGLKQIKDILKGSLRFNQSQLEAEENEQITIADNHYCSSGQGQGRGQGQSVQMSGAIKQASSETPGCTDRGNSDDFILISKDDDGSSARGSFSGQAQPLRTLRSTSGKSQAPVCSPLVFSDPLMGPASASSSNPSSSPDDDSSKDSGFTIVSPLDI", "log2 fold change": -0.036}
{"target": "SRI (UniProt P30626)", "log2 fold change": 0.039}
{"target": "STAT3 (UniProt P40763)", "log2 fold change": 0.05}
{"target": "SRPRA (UniProt P08240)", "sequence (P08240 whole entry, looked up)": "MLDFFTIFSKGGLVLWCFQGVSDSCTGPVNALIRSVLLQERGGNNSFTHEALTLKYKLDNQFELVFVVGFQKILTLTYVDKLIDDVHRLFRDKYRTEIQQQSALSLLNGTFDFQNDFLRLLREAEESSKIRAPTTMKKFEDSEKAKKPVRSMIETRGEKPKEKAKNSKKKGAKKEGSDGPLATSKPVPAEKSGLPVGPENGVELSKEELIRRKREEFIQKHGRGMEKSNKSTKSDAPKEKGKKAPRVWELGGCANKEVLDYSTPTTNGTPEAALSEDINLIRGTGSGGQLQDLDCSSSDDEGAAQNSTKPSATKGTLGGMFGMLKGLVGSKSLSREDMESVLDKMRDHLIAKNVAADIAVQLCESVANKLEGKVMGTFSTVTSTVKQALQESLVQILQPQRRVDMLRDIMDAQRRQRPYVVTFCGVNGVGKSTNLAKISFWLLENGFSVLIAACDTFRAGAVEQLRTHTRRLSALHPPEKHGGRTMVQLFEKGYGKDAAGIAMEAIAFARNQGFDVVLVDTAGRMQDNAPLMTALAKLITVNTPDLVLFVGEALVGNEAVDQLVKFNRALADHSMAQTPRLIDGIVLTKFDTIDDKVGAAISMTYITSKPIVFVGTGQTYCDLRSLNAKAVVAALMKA", "log2 fold change": -0.007}
{"target": "TAOK1 (UniProt Q7L7X3)", "log2 fold change": 0.032}
{"target": "STK26 (UniProt Q9P289)", "log2 fold change": -0.049}
{"target": "STK4 (UniProt Q13043)", "sequence (Q13043 whole entry, looked up)": "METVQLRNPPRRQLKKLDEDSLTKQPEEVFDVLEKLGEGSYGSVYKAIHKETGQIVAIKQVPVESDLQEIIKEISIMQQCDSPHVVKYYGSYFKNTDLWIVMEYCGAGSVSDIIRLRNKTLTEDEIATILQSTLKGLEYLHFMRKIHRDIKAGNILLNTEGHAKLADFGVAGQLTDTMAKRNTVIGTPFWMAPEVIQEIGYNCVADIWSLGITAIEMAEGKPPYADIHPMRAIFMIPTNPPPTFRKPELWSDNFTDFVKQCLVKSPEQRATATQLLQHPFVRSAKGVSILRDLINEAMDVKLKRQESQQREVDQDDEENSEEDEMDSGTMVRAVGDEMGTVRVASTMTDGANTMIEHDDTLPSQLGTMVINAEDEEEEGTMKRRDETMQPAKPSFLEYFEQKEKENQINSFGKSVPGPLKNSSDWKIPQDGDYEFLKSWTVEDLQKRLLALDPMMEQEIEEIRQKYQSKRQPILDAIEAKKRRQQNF", "log2 fold change": 0.039}
{"target": "STXBP2 isoform 3 (UniProt Q15833)", "log2 fold change": 0.085}
{"target": "SRPRB (UniProt Q9Y5M8)", "log2 fold change": 0.004}
{"target": "TIMM29 (UniProt Q9BSF4)", "sequence (Q9BSF4 whole entry, looked up)": "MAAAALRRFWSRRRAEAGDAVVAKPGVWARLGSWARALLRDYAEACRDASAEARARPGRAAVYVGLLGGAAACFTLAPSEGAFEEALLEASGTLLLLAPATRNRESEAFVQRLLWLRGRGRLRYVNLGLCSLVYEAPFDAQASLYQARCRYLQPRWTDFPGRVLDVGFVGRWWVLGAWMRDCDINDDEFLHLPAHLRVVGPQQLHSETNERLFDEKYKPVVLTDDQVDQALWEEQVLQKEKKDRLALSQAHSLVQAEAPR", "log2 fold change": 0.003}
{"target": "SPG11 (UniProt Q96JI7)", "log2 fold change": 0.012}
{"target": "SLC25A36 (UniProt Q96CQ1)", "log2 fold change": -0.027}
{"target": "SLC25A42 (UniProt Q86VD7)", "sequence (Q86VD7 whole entry, looked up)": "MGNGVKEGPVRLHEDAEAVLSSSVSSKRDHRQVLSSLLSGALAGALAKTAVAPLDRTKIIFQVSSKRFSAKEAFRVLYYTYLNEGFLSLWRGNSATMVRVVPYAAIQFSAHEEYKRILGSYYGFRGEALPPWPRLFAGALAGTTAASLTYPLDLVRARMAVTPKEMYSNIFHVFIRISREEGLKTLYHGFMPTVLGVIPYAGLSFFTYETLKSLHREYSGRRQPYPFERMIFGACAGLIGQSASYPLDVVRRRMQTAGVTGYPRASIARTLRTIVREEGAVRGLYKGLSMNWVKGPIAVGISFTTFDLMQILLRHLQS", "log2 fold change": -0.032}
{"target": "TAMM41 isoform 3 (UniProt Q96BW9)", "log2 fold change": -0.043}
{"target": "SRSF4 (UniProt Q08170)", "log2 fold change": 0.17}
{"target": "SNRNP27 (UniProt Q8WVK2)", "log2 fold change": -0.023}
{"target": "TJP2 isoform 7 (UniProt Q9UDY2)", "sequence (Q9UDY2 whole entry, looked up)": "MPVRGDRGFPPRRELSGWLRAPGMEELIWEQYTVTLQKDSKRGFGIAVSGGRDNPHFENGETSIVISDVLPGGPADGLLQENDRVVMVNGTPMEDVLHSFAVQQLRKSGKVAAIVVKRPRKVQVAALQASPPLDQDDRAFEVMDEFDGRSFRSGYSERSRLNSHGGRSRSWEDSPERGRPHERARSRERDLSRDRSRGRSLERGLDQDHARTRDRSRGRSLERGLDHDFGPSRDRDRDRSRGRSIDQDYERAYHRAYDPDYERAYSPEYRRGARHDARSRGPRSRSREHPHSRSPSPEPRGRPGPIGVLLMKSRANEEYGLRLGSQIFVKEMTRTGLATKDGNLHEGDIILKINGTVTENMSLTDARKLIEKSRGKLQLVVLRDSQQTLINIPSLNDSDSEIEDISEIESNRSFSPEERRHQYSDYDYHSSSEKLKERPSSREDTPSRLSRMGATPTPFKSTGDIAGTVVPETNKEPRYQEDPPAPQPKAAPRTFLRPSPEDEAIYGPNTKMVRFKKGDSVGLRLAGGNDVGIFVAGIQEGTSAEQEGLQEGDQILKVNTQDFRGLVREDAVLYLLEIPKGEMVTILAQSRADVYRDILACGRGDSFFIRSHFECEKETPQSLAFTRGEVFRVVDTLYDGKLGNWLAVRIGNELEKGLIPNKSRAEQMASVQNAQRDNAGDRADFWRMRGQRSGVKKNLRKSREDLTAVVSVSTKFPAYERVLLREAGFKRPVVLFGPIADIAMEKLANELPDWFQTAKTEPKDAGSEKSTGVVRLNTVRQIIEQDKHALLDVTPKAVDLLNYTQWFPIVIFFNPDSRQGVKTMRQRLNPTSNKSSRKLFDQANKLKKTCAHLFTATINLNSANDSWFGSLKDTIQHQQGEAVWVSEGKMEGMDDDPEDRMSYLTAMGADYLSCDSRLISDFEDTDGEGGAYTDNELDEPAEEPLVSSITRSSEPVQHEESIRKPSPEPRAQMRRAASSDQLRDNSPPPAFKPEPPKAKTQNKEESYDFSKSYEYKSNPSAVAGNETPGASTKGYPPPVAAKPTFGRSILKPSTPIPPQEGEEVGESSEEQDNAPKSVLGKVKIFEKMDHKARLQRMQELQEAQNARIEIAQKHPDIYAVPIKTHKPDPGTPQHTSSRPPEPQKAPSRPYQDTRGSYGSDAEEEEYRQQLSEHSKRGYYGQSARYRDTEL", "log2 fold change": 0.047}
{"target": "STEAP3 isoform 2 (UniProt Q658P3)", "log2 fold change": -0.027}
{"target": "SP100 isoform 4 (UniProt P23497)", "log2 fold change": -0.015}
{"target": "SPG21 (UniProt Q9NZD8)", "sequence (Q9NZD8 whole entry, looked up)": "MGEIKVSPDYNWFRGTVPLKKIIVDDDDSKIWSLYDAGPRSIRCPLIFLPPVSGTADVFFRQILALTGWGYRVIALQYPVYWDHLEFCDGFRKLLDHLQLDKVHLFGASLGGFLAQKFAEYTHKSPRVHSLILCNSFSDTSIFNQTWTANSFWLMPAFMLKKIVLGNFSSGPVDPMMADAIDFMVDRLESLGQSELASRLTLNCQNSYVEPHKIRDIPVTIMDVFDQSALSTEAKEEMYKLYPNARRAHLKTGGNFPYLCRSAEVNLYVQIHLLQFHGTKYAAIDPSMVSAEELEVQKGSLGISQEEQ", "log2 fold change": 0.016}
{"target": "TIMM44 (UniProt O43615)", "log2 fold change": -0.055}
{"target": "TBC1D23 (UniProt Q9NUY8)", "log2 fold change": 0.043}
{"target": "SPAG9 (UniProt O60271)", "log2 fold change": 0.003}
{"target": "SNRPB2 (UniProt P08579)", "log2 fold change": -0.11}
{"target": "SNX6 (UniProt Q9UNH7)", "log2 fold change": -0.051}
{"target": "STK25 (UniProt O00506)", "log2 fold change": -0.007}
{"target": "TJP1 (UniProt Q07157)", "log2 fold change": 0.045}
{"target": "STK11IP (UniProt Q8N1F8)", "log2 fold change": 0.084}
{"target": "SUMO1 (UniProt P63165)", "sequence (P63165 whole entry, looked up)": "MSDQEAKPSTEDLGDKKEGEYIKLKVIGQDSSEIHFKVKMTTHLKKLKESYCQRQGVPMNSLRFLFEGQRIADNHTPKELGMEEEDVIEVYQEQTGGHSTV", "log2 fold change": -0.073}
{"target": "TM9SF2 (UniProt Q99805)", "log2 fold change": -0.001}
